# Experimental data reported in the supplement of paper PMC11732987, “Enantioselective OTUD7B fragment discovery through chemoproteomics screening and high-throughput optimisation” (Communications Chemistry, 2025).
# A number with no mark means an inactive call.
# Assays:
# Assay in all cases: log2 ratio of Biotin-Ahx-Ub-VS probe labelling (fragment/DMSO); higher = less target engagement (more negative = stronger competition), active = hit call of the paper (q ≤ 0.05, log2 ratio ≤ -1)
# Settings in all cases: compound concentration: 200 uM; treatment time: 3 h
# USP19 = target: T1, USP19 (UniProt O94966)
# T1 sequence (whole entry): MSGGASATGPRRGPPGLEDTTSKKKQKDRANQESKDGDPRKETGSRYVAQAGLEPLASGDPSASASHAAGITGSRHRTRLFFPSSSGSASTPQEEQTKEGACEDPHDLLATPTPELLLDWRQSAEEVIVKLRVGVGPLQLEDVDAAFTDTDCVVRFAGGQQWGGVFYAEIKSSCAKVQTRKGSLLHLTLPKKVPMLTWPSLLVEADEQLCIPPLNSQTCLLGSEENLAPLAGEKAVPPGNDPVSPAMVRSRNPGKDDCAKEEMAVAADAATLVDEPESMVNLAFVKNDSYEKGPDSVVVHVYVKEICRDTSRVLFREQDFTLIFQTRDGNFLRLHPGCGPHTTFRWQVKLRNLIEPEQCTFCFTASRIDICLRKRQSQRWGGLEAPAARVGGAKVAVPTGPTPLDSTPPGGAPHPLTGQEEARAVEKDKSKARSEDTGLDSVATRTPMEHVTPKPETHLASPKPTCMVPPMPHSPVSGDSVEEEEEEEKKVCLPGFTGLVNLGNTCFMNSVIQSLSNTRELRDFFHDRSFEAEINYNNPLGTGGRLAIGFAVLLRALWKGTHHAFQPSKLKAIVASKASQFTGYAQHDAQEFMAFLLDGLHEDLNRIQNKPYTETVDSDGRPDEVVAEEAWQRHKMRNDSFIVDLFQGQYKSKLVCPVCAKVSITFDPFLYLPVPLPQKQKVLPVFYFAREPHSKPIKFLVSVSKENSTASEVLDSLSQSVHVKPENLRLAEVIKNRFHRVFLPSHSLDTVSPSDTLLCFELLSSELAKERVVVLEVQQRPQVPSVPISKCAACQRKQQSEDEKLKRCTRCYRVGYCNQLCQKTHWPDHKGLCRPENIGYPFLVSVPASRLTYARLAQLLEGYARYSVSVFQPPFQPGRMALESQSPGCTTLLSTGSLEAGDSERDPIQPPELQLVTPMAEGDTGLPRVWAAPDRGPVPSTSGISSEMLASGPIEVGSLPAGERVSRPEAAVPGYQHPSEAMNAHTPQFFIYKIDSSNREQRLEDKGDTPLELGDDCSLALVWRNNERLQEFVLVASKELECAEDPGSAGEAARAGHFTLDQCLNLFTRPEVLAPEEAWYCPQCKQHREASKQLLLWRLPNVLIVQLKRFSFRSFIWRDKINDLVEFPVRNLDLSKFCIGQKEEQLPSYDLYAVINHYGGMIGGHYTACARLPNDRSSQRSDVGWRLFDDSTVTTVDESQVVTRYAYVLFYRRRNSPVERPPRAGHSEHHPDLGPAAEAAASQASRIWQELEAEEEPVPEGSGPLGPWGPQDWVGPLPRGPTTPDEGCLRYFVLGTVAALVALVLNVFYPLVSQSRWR
# Summary of the method: (§1)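 Using Biotin-Ahx-Ub-VS at 0.5 µM final for 1 h, DUBs were labelled in HEK293T lysate (495 µg per sample) that had first been treated in triplicate with fragment at 200 µM or vehicle for 3 h. NeutrAvidin enrichment, LysC and trypsin digestion and diaPASEF LC-MS/MS followed. Spectronaut label-free quantities were global-median-normalised. Values are average log2 fragment/vehicle ratios by unpaired t-test, using proteins with ≥2 unique peptides.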
# USP22 = target: T2, USP22 (UniProt Q9UPT9)
# T2 sequence (whole entry): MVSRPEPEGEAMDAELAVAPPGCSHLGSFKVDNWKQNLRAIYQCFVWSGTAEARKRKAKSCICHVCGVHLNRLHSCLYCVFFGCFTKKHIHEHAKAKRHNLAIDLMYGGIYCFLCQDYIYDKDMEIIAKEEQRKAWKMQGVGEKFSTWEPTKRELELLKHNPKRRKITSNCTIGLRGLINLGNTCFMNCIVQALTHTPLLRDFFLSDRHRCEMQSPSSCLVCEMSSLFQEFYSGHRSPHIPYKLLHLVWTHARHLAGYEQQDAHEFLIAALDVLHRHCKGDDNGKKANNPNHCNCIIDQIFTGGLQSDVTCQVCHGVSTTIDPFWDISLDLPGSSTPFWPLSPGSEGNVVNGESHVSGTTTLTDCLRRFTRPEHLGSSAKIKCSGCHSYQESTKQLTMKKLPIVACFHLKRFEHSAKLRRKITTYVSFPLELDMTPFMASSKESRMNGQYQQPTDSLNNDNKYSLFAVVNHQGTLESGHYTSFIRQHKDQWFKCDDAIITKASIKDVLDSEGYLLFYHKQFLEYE
# Summary of the method: as §1
# USP24 = USP24 (UniProt Q9UPU5)
# USP24, sequence (Q9UPU5 whole entry): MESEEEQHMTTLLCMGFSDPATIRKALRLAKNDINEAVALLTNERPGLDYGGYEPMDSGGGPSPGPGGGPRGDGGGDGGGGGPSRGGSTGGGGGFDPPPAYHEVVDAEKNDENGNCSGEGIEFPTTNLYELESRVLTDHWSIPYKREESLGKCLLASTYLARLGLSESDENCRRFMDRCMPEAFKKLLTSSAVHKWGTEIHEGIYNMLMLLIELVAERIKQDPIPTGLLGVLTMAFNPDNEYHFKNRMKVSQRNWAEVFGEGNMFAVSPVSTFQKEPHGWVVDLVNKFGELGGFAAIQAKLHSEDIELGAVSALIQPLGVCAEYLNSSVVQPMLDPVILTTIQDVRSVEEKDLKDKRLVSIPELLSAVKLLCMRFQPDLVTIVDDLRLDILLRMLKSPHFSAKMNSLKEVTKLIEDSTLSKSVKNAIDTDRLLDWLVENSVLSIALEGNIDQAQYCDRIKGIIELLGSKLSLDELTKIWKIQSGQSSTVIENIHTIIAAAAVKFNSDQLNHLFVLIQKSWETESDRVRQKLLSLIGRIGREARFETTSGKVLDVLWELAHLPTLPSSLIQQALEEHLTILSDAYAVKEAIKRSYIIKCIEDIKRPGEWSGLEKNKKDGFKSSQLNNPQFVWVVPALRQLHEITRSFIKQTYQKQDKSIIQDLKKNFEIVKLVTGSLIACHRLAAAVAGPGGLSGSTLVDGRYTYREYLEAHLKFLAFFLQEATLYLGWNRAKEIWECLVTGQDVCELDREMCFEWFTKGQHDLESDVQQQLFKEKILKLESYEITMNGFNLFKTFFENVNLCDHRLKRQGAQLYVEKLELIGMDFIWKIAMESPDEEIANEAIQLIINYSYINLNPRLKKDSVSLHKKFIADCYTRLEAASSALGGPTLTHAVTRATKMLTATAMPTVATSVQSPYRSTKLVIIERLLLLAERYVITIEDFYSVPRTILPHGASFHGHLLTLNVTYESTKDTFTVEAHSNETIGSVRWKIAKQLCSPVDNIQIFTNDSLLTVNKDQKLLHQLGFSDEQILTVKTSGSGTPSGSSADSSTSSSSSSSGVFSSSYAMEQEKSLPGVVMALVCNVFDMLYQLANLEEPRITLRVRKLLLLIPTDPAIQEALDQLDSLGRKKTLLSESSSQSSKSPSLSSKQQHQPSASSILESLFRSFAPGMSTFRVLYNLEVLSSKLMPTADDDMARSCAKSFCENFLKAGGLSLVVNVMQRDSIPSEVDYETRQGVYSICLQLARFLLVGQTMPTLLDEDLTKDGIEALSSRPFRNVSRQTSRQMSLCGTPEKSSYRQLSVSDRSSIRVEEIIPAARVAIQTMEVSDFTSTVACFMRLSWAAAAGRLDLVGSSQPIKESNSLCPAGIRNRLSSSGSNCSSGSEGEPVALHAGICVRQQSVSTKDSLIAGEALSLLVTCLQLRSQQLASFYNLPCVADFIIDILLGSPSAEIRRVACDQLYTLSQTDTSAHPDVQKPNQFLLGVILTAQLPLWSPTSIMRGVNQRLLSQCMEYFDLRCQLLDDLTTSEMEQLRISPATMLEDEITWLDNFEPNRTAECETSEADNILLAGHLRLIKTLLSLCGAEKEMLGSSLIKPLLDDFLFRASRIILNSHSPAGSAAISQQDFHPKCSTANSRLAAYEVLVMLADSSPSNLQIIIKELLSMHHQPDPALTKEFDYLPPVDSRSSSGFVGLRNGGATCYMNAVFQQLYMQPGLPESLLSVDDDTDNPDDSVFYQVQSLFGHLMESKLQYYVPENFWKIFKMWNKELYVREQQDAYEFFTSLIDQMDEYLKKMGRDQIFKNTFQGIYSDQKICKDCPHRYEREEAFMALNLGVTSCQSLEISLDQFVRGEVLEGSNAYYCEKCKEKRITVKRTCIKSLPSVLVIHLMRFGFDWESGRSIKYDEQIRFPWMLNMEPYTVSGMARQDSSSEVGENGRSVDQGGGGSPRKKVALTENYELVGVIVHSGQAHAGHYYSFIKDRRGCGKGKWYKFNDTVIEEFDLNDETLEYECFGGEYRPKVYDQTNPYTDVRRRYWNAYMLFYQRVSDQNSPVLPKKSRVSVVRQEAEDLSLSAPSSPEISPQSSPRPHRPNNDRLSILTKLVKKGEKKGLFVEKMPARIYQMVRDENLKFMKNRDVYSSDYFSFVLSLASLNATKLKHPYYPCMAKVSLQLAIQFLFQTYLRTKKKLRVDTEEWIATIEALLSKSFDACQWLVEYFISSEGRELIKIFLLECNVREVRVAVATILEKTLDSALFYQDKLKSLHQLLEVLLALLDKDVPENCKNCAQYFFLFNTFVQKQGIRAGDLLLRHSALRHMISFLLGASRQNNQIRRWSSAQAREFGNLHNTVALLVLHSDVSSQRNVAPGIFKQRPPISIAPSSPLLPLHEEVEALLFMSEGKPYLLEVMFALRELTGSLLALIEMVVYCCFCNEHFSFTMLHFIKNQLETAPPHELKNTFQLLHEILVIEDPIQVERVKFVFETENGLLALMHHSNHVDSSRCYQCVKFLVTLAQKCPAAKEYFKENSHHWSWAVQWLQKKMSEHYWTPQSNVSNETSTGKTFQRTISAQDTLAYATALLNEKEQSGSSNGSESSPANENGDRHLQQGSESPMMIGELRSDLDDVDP
# Summary of the method: as §1
# USP25 = target: T3, USP25 (UniProt Q9UHP3)
# T3 sequence (whole entry): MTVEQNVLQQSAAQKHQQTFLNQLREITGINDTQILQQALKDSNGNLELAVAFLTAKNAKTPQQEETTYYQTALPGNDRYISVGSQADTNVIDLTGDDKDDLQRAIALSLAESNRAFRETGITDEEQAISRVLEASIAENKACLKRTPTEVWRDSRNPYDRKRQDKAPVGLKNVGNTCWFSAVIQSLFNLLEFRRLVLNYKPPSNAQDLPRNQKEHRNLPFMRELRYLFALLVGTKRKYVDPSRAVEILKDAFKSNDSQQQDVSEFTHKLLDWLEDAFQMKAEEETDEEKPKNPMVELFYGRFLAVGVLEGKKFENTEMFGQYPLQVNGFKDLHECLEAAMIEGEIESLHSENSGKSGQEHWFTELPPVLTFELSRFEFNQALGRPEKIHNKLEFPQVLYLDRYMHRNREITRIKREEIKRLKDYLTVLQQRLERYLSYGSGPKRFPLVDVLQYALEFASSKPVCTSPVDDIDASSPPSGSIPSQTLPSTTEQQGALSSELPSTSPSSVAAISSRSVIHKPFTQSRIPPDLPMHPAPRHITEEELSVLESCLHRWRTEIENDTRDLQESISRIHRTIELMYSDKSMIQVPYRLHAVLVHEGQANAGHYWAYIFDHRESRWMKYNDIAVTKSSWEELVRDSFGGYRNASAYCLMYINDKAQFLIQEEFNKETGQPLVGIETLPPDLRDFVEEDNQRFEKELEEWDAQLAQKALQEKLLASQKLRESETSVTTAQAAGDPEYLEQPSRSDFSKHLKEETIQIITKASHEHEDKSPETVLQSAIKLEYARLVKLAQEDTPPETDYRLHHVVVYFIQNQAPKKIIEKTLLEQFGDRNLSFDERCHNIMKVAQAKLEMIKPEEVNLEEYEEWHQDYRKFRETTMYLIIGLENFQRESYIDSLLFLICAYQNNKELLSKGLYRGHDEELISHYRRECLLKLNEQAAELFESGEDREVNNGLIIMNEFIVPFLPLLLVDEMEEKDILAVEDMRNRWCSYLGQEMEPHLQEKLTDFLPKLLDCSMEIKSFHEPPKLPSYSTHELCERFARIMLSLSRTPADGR
# Summary of the method: as §1
# USP28 = target: T4, USP28 (UniProt Q96RU2)
# T4 sequence (whole entry): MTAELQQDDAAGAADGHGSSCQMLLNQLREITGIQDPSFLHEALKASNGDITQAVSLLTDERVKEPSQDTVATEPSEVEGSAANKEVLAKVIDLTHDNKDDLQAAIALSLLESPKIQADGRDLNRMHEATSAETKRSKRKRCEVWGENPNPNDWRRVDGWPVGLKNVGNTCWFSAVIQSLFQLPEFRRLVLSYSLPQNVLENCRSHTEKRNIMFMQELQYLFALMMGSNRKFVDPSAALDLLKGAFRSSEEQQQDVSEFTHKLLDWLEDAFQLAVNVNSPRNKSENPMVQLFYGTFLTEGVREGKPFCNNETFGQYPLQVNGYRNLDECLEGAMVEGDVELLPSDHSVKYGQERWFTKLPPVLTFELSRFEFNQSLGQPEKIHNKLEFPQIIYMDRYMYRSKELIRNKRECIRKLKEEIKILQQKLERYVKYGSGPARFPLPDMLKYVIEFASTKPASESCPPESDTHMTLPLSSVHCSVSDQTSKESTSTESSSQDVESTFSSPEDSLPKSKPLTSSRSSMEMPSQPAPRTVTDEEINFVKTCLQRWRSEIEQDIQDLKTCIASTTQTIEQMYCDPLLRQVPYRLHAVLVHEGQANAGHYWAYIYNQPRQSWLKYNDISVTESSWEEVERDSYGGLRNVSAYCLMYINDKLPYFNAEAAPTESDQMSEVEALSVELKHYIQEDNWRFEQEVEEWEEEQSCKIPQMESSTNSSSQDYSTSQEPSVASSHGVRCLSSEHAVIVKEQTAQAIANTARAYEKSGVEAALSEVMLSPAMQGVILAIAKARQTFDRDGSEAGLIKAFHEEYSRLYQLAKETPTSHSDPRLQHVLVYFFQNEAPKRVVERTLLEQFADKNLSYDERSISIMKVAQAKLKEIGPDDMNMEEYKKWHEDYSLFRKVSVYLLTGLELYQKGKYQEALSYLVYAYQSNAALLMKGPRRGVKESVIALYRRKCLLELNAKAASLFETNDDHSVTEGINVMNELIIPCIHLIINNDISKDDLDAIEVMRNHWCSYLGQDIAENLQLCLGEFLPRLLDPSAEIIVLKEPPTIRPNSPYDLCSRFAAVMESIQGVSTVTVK
# Summary of the method: as §1
structure (smiles),measurement,setting,value
O=C(CCl)N[C@H]1CC[C@@H](CO)CC1,log2 ratio of Biotin-Ahx-Ub-VS probe labelling,USP19,-0.828
same,log2 ratio of Biotin-Ahx-Ub-VS probe labelling,USP22,-0.256
same,log2 ratio of Biotin-Ahx-Ub-VS probe labelling,USP24,-1.05 (active)
same,log2 ratio of Biotin-Ahx-Ub-VS probe labelling,USP25,-0.739
same,log2 ratio of Biotin-Ahx-Ub-VS probe labelling,USP28,-1.09 (active)
